Hit rate of the full screen: of about 1,200 compounds, about 480 (40%) were called active. About 29% were inconclusive and are not listed. Calls follow the shape of the dose curve; as a rule, active = well fitted inhibition curve with a large enough effect; inconclusive = small, poorly fitted or top-dose-only effect; inactive = no such curve, though single readings can be large or run the other way. The list shows a part of the results.
Assay: qHTS Assay to Find Inhibitors of Chronic Active B-Cell Receptor Signaling: Hit Validation in Primary Screen; also: nearly all actives have a fitted effect of over 75% in size
Details: ABC-DLBCL IkB-luc/CBR ratio luminescence, 4 h; series mostly up to 46.1 µM; activity change, negative = inhibition: at the top concentration
Text: Diffuse large B-cell lymphoma (DLBCL) is the most common category of non-Hodgkin lymphoma, with ~20,000 new cases per year in the United States. DLBCL should be regarded as a collection of different neoplasms. Microarray gene expression analysis has defined two principal types of DLBCL, named for their similarity to normal B cell stages or activation states: a germinal center B-cell (GCB) type, and an activated B-cell (ABC) type. In ABC-DLBCL, a constitutive high-level activity of the NF-kappaB family of transcription factors has been observed (1) and NF-kappaB target genes are more highly expressed in ABC primary tumors than in GCB tumors. Functional studies have shown a constitutive high-level activity of the IkappaB (inhibitor of kappa-B) kinase (IKK) complex. […] Further analysis of DLBCL primary tumors for NF-kappaB target gene expression imply that although CARD11 is required for constitutive IKK activity in all ABC-DLBCL lines, mutations in CARD11 may be the root cause of IKK activation only in lines or tumors with such mutations. In other words, CARD11 mutations may explain NF-kappaB activation in only 10% of ABC-DLBCL cases. […] This process has been termed 'chronic active BCR signaling' (CABS). The goal of this screen is to find small-molecule inhibitors of the CABS pathway found in ABC-DLBCL lines using a cell-based assay that measures IkappaBalpa stability, which has already been extensively validated in the OCI-Ly3 line (PubChem AID:445; REF: 4). […] A cell-sensor assay for I-kappa-B-alpha stabilization has been developed. The assay uses green (CBG68) and red (CBR) emitting beetle luciferases [Chroma-GloTM developed by Promega Corp.] where the green luciferase is fused to IkappaBalpha and the red luciferase is present in its native state. Both luciferase genes are stably present in the TMD8 human ABC DLBCL cell line, but their expression is under the control of tetracycline-inducible promoters. Following the addition of doxycycline to induce expression of the luciferases, the green luminescence in control cultures rises only slowly because the CBG fusion partner IkappaBalpha is targeted by IKK activity for rapid degradation. In contrast, green luminescence rises rapidly in the presence of proteasome inhibitors or IKK inhibitors. The rise in red luminescence of CBR is not affected by proteasome or IKK inhibitors, and serves as normalization for cell number and nonspecific effects. Compounds were screened as a concentration-titration series that ranged from 46 uM to 3 nM. NIH Molecular Libraries Probe Production Network [MLPCN] NIH Chemical Genomics Center [NCGC] MLPCN Grant: R03 DA031086 PI Name: Dr. R. Eric Davis
Cells were seeded in 1536-well plates at 5000 cells/4uL in IMDM medium containing 0.5% FBS, w/o phenol red, 1% penicillin/streptomycin. Then, 23 nL of compounds or DMSO were delivered to each well using a pin tool. One uL 20ng/ml doxycycline was then dispensed into white solid 1536-well plates and the plates were incubated at 37C/5% C02 in a cell incubator for 4 hrs. Then 4 uL luminescent substrate mix (in-house prepared: 150 mM Tris-Cl, pH 7.6, 3 mM MgCl2, 1% Triton X-100, 5 mM DTT, 0.2 mM CoA, 0.15 mM ATP, 5 mM D-luciferin, final concentrations) was added to each well. The plate was incubated at r.t. for 10-15 min. The plates were measured on a ViewLux plate reader for green luminescence (540/20 nm filter) and red luminescence (618/8 nm filter). The green and red luminescent signals were corrected for red and green luminescence filter overlap using previously determined filter calibration constants (determined using the procedure outlined in the Promega Technical Manual; REF 4). The %Activity was determined from the ratio of corrected green/red luminescent values. MG132 were used as control. Green luminescent and ratio %Activity was determined by normalizing to the difference in signal between basal cells (0% Activity) and cells incubated with 10 uM of the proteasome inhibitor MG-132 (100% Activity). […]
Potency is read from the fitted curve at half-maximal effect.

SMILES | Potency | activity change, negative = inhibition
COc1cc2c(c(OC)c1OC)-c1ccc(O)c(=O)cc1C(NC(C)=O)CC2 (stereo unspecified) | 231 nM (active) | 
Cc1cc(C)c(C(=O)CN2CCOCC2)c(C)c1 |  | -10.1% (inactive)
COc1ccc(C(=O)Oc2cccc3cccnc23)cc1S(=O)(=O)N1CCOCC1 |  | -4.8% (inactive)
O=c1c2ccccc2[se]n1-c1ccccc1 | 20600 nM (active) | 
CC[C@]12CC[C@H](O)CC1=CCC1C2CC[C@]2(C)C(=O)CCC12 (stereo partly specified) |  | -9.41% (inactive)
COc1ccc(-c2nn(CCC#N)cc2C(=O)Nc2ccc(C(C)=O)cc2)cc1[N+](=O)[O-] |  | 81.1% (inactive)
CN(C)C(=S)SSC(=S)N(C)C | 16400 nM (active) | 
COc1cc(C2c3cc4c(cc3CC3COC(=O)C32)OCO4)cc(OC)c1OC (stereo unspecified) |  | 56.7% (inactive)
CCC(=NCCC(c1ccccc1)c1ccccc1)c1c(O)[nH]c(=O)[nH]c1=O | 20600 nM (active) | 
C/C(=N\N1CCCCC1)c1c(O)[nH]c(=O)[nH]c1=O |  | -16.6% (inactive)
COc1cc2c(cc1O)CC[C@@H]1[C@@H]2CC[C@]2(C)[C@@H](O)CC[C@@H]12 | 18400 nM (active) | 
O=C1C(=O)c2cccc3cccc1c23 | 18400 nM (active) | 
O=c1c2ccccc2nc(/C=C/c2ccc([N+](=O)[O-])o2)n1-c1ccc(O)cc1 | 4110 nM (active) | 
C=CC[C@@H](CC/C=C/C=C/CC/C=C\[C@@H]1CSC([C@@H]2C[C@@H]2C)=N1)OC | 820 nM (active) | 
CCc1ccccc1N1C(=O)/C(=C/c2ccc(N3CCN(C)CC3)o2)C(=O)NC1=S |  | 27.4% (inactive)
CCCCOCCCn1c(N)c(C(=O)OCCOC)c2nc3ccccc3nc21 |  | 7.36% (inactive)
COc1cc([C@@H]2c3cc4c(cc3[C@H](O)[C@H]3COC(=O)[C@H]23)OCO4)cc(OC)c1OC | 46.1 nM (active) | 
COc1cc2c(c(OC)c1OC)-c1ccc(O)cc1[C@@H](NC(C)=O)CC2 | 461 nM (active) | 
C#CCOc1cc(C2C3=C(COC3=O)Nc3cc4c(cc32)OCO4)ccc1OC (stereo unspecified) | 1460 nM (active) | 
COc1ccc(C=C2C(=O)N(C)C(=O)N(C)C2=O)cc1COc1ccc(NC(C)=O)cc1 |  | -14.9% (inactive)
CCNC(=O)[C@H]1O[C@@H](n2cnc3c(N)ncnc32)[C@H](O)[C@@H]1O | 130 nM (active) | 

Source: PubChem BioAssay AID651558 (National Center for Advancing Translational Sciences (NCATS), 2012)
